Inhibition data for 33 compounds are collected here from PubChem BioAssay AID624167 (Sanford-Burnham Center for Chemical Genomics, 2012).

In general, inhibition refers to the change of the read-out against control, counted positive when it falls.

SMILES strings stand for the structures.

This test in a line: Peg3 promoter luciferase inhibitors, potency, dose response, cell-based, HeLa, CREF/GAPDH counter-screen panel (AID 624167). Particulars: CREF/GAPDH counter-screens; run 2, dose range 1, at 100 µM (top of the series).
With `Cc1cc(Br)ccc1NC(=O)CNC(=O)Cn1ncc(Cl)c(Cl)c1=O`, the inhibition stood at 98.9%.

Take `Cc1cc(C)c2sc(NNC(=O)c3ccc(S(=O)(=O)N4CCc5ccccc5C4)cc3)nc2c1`: the inhibition came out at 62%.

Regarding `CC(C)CCCCCCCCCCCCC(=O)NCC(=O)NC1C(O)C(O)C(Nc2ncnc3nc[nH]c23)OC1C(O)CO` (stereo not drawn), the inhibition turned out to be 98.2%.

Turning to `O=C(N/N=C\c1c(O)ccc2ccccc12)c1ccc(Cn2cccn2)o1`, the inhibition was found to be 34.2%.

Take `CCCC(=O)NC(c1ccc(C(C)C)cc1)c1ccc2cccnc2c1O` (stereo not drawn): the inhibition is 45.7%.

`Cc1ccc(-n2c(N)c(C(=O)Nc3c(C)n(C)n(-c4ccccc4)c3=O)c3nc4ccccc4nc32)cc1`: the inhibition came to 81.3%.

For `O=C(O)c1ccc(N/N=C/c2ccc3c(c2)OCO3)cc1`, the inhibition is 97.7%.

With `Cc1cccc(OCC(=O)NCC(=O)N/N=C/c2cc(Br)cc(Br)c2O)c1`, the inhibition amounted to 74.4%.

Take `CCCCC(=O)NC(c1ccc(OC)cc1)c1ccc2cccnc2c1O` (stereo not drawn): the inhibition came out at 20.5%.

Take `Cc1ccc(/C=C2\SC(=S)N(CCCC(=O)NNC(=O)c3ccccc3O)C2=O)cc1`: the inhibition was found to be 69.2%.

Turning to `O=C(N/N=C/c1c(O)ccc2ccccc12)c1ccc(CO)nc1`, the inhibition is 3.42%.

For `COc1ccc(-n2cc(-c3ccccc3)c3c(N4CCOCC4)ncnc32)cc1`, the inhibition was determined as 91.3%.

On to `CC(C)(C)c1ccc(Oc2ccc(N)cc2)cc1`, for which the inhibition stood at 95.6%.

With `COCCCNC(=O)c1ccc(Cn2c(=O)c3ccccc3n(Cc3ccccc3C#N)c2=O)cc1`, the inhibition stood at 25.1%.

As for `CN(C)c1ccc(C=c2c3ccccc3n3c2cc(-c2ccccc2)[n+]3C)cc1`, the inhibition came out at 100%.

For the compound `CC(=O)NC(c1ccc(Cl)cc1)c1ccc2cccnc2c1O` (stereo not drawn), the inhibition came out at 64.1%.

Turning to `Cc1ccc(/C=C2\SC(=S)N(CCCC(=O)Nc3ccccn3)C2=O)cc1`, the inhibition came to 76.5%.

As for `CC(/C=C/c1ccccc1)=N/NC(=O)c1cc([N+](=O)[O-])cc([N+](=O)[O-])c1`, the inhibition was 12.6%.

On to `CCC(=O)NC(c1ccc(C)cc1)c1ccc2cccnc2c1O` (stereo not drawn), for which the inhibition stood at 53.6%.

As to `CCOc1cccc(/C=N/NC(=S)Nc2cc(S(=O)(=O)N3CCOCC3)ccc2N2CCOCC2)c1O`, the inhibition was -7.85%.

Regarding `CC(=O)c1ccc(-c2cnc3c(NC=O)cc(-c4ccccc4Oc4ccccc4)cn23)cc1`, the inhibition was 40%.

As to `C/C(=N\NC(=O)c1c(C)nc2ccccn12)c1ccc(O)cc1O`, the inhibition was 7.76%.

For the compound `CCCCCCCn1c(=N)n(CC(=O)c2ccco2)c2ccccc21`, the inhibition was found to be 90.6%.

Take `COc1cccc(OC)c1C(=O)Nc1cc(C)nn1-c1nc2ccccc2[nH]1`: the inhibition was 54.4%.

On to `O=[N+]([O-])c1ccc(S(=O)(=O)c2ccccc2)nc1`, for which the inhibition was determined as 94.5%.

With `Clc1ccccc1/C=C/c1nc(-c2ccccn2)no1`, the inhibition worked out at 96.2%.

As for `O=C(O)c1ccc(N/N=C/c2ccc3nccnc3c2)cc1`, the inhibition stood at 99.2%.

In the case of `CCCn1nc(C(=O)Nc2nc(-c3ccccn3)cs2)c2ccccc2c1=O`, the inhibition stood at 37.9%.

As to `CC(=O)c1cccc(-c2ccnc3c2CC(C(=O)Nc2cccc(NS(C)(=O)=O)c2)O3)c1` (stereo not drawn), the inhibition amounted to 52%.

As for `CC(C)(C)c1ccc(Cn2c(=O)cnc3ccccc32)cc1`, the inhibition was 96.6%.

Turning to `Cc1ccsc1/C=N/Nc1cccc(C(=O)O)c1`, the inhibition stood at 96.5%.

As for `N=c1n(CC(=O)c2ccc([N+](=O)[O-])cc2)c2ccccc2n1Cc1ccc(Cl)cc1`, the inhibition is 90.8%.

Take `CCCC(=O)NC(c1ccc(OC)cc1)c1ccc2cccnc2c1O` (stereo not drawn): the inhibition came out at 69%.
